An excerpt weighted towards active compounds, which were near 3.3% of everything screened.
Gli-Sufu block = antagonists of Gli-Sufu signaling | Sufu-KO-LIGHT fibroblasts, Gli luciferase reporter luminescence | inhibition, % at 5 µM | 340,000 tested, 0.74% active | AID 588413;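 active = inhibition above about 55%, limit read from the data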;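 also: 0% = DMSO-treated cells and 100% = wells with medium but no cells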
Jurkat NFkB inh = lowers PMA/ionomycin-induced NF-kB signal in Jurkat cells; 330,000 tested, 0.53% active; PMA/ionomycin-induced NF-kB luciferase reporter, luminescence; AID 435003; inhibition, % at 4 µM; in the data active = inhibition above about 50%
SMARCA2 activ = increases SMARCA2 function in MMTV reporter cells. MG213 cells, MMTV-luciferase reporter, dexamethasone, overnight. activation, % at 9.1 µM. 370,000 tested, 1% active. AID 652017; in the data active = activation above about 7.8%;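 also: 0% = vehicle wells and 100% = reference activator wells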
697 NFkB inh = inhibitors of the PMA/ionomycin-induced NF-kB reporter in 697 B cells; 697 B-cell NF-kB luciferase reporter, 16 h; inhibition, % at 4 µM; 330,000 tested, 0.33% active; in the data active = inhibition above about 35%
esBAF inh = inhibitors of esBAF chromatin remodeling in mouse ES cells. Bmi1-luciferase knock-in reporter, 24 h; 100% = twice the neutral-well signal. reporter increase, % at 12.5 µM. 350,000 tested, 2% active; in the data active = activation above about 40%;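 also: 0% = median of the plate's neutral control wells and 100% = double that signal; a rise in the Bmi1 reporter signal indicates esBAF inhibition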
Jurkat NFkB conf = lowers PMA/ionomycin-induced NF-kB signal in Jurkat cells. 2,700 tested, 27% active. Jurkat NF-kB luciferase, 16 h. inhibition, % at 4 µM. shares compounds with Jurkat NFkB inh;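 active = inhibition reaching about 45% at 4 µM in either replicate, limit read from the data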;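 also: plate controls were PMA/ionomycin stimulated DMSO wells for no effect and unstimulated DMSO wells for full effect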
697 NFkB conf = lowers PMA/ionomycin-induced NF-kB signal in 697 B cells | shares compounds with 697 NFkB inh | 697 B-cell NF-kB luciferase, 16 h | inhibition, % at 4 µM | 2,000 tested, 35% active; in the data active = inhibition mostly above about 28%, no sharp cut-off; inactive = mostly below about 22%
* = called active by the depositor; i = inactive; ? = inconclusive; · = no result given.

SMILES	Gli-Sufu block	Jurkat NFkB inh	SMARCA2 activ	697 NFkB inh	esBAF inh	Jurkat NFkB conf	697 NFkB conf
O=C(Nc1ccc2c(c1)OCCO2)c1ccc(Cl)cc1Cl	-92.7	-152.0	3.0	-272.1	-17.6	-96.4	-210.6
C=C1C(O)[C@@H]2O[C@]3(CC[C@H](/C=C/C(C)[C@@H]4CC(C)=CC5(O[C@H](C[C@@](C)(O)CO)CCC5O)O4)O3)CC[C@H]2O[C@@H]1C(O)CC(C)[C@H]1OC2(CCCCO2)CCC1C (some centres not stated)	63.5*	91.7*	·	-405.5	·	77.8*	-170.3
C(=C\c1nc2ccccc2[nH]1)/c1ccccc1	-140.5	-104.2	-0.7	-442.4	-45.5	·	-296.1
Nc1c(-c2ccc(Cl)cc2)cnc2c(-c3ccc(F)cc3)cnn12	-98.0	-173.2	6.3	-262.6	?	-135.2	-223.7
Cc1ccc(NC(=O)c2noc3c2CCCCC3)cc1C	-87.7	-247.5	1.2	-317.2	-18.7	-114.2	-305.6
CC[n+]1c(/C=C/N(C)c2ccccc2)n(-c2ccccc2)c2ccc(-c3nc4ccccc4s3)cc21	90.7*	97.6*	·	54.5*	-47.2	91.0*	83.0*
O=C(/C=C/c1ccc2c(c1)OCO2)c1ccc[nH]1	-46.0	-27.7	7.8	-75.8	·	·	·
O=C(/C=C/c1ccccc1)Nc1cccc(C(=O)O)c1	-80.2	81.6*	3.6	81.6*	·	76.4*	78.8*
Cc1nc2ccc(NC(=O)c3cc(Cl)ccn3)cc2s1	-138.6	-162.2	6.3	-196.9	4.9	-109.3	·
CC1CCCN(C(=O)c2ccc(S(=O)(=O)N3CCC(c4nc5ccccc5s4)CC3)cc2)C1 (configuration not stated)	42.3	15.4	0.1	-29.7	3.8	·	·
CCN(CC)S(=O)(=O)c1ccc(C2=NOC3(C2)N(C)c2ccccc2C3(C)C)cc1 (configuration not stated)	21.0	-72.2	0.0	-483.5	-22.1	·	i
O=C(CCl)N(c1ccc(Cl)cc1)c1c[nH]c2ccccc12	88.3*	70.6*	-10.1	80.3*	8.9	26.1	36.0*
CN(C(=O)OC(C)(C)C)c1ccc(-c2nc3ccccc3s2)cc1	89.6*	68.8*	-8.0	66.4*	-80.0	90.3*	48.2*
C=CCn1c(SCc2c(C)noc2C)nc2cc(C(=O)O)ccc2c1=O	0.3	8.4	-1.3	2.2	-4.4	·	·
CC1CCCCC1NC(=O)C1CCN(S(=O)(=O)N2CCC3(CC2)OCCO3)CC1 (configuration not stated)	1.8	19.1	-1.7	19.4	10.0	·	·
Clc1ccccc1-c1nc(-c2ccc(Br)o2)no1	-18.3	-162.8	2.5	-257.1	-20.4	-141.2	-263.8
Cc1cc(C(=O)Nc2ccc3ccccc3c2)c(C)o1	-68.4	-176.2	4.1	-166.1	1.5	-11.9	·
C[C@H]1CCCCO[C@H](CN(C)C(=O)Nc2ccccc2)[C@@H](C)CN([C@@H](C)CO)C(=O)c2cc(NS(=O)(=O)c3ccc(F)cc3)ccc2O1	·	·	·	·	7.9	·	·
O=C(Nc1ccc2ccccc2c1)c1ccc(Cl)cc1	-113.0	-215.3	6.1	-475.6	-0.5	-126.3	-486.0
Cc1ccc(C(=O)OCC(=O)c2ccccc2)cc1	-123.4	-168.6	4.5	-119.5	7.5	-62.7	·
COc1ccccc1C(=O)Nc1nc(-c2ccc(S(=O)(=O)N3CCOCC3)cc2)cs1	65.8*	75.9*	-6.8	40.7*	-26.3	61.1*	30.1*
Clc1ccc2nc(N3CCN(c4ccccc4)CC3)sc2c1	-115.0	-138.5	2.3	-271.1	·	·	-207.9
CCCCSc1nnc2c(n1)[nH]c1ccccc12	-82.1	-122.5	7.2	-313.6	35.9	·	-131.6
c1cnc2ccc(-c3ccc4ncccc4c3)cc2c1	-118.4	-171.1	2.2	-346.0	-1.0	-86.3	-338.0
O=C1c2c(O)ccc(O)c2C(=O)c2c(NCCNCCO)ccc(NCCNCCO)c21	77.4*	100.1*	-9.4	73.7*	-83.1	88.8*	-62.9
CCOc1ccc(-c2nc(-c3ccccc3C)no2)cc1	·	-167.3	·	-266.6	·	-124.3	-302.4
COc1ccc(OCC(=O)N/N=C(\C)c2ccc(-n3ccnc3)cc2)cc1	-0.5	-13.3	-2.6	5.1	3.8	·	·
Cc1ccc(NC(=O)COc2ccc(N(C)C(=O)C(C)(C)C)cc2)cc1S(=O)(=O)N1CCCCC1	68.0*	53.8*	-6.2	51.0*	-23.7	78.0*	76.6*
COc1ccc2oc(C(=O)N3CCc4ccccc43)c(C)c2c1	-144.2	-225.9	0.2	-383.0	-45.4	-76.7	-499.3

Source: PubChem
